Among all 420,000 compounds or so, about 50,000 (12%) were called active. Where a call stands in place of a potency, no number is given. About 26% were inconclusive and are not listed. This is one part of a sample in which actives are shown more often than they occur. Values without a mark were called inactive. Calls follow the shape of the dose curve; as a rule, active = well fitted inhibition curve with a large enough effect; inconclusive = small, poorly fitted or top-dose-only effect; inactive = flat fitted curve, though single readings scatter.

This is an account of results in PubChem BioAssay AID686979 (National Center for Advancing Translational Sciences (NCATS), 2013).
Potency is read from the fitted curve at half-maximal effect.

The nature of the assay: qHTS for Inhibitors of human tyrosyl-DNA phosphodiesterase 1 (TDP1): qHTS in cells in presence of CPT. Also: nearly all actives have a fitted effect of over 55% in size. Conditions: chicken DT40 Tdp1-/-;hTDP1 cells + 20 nM CPT, ATP luminescence, 48 h; series mostly up to 46.2 µM. The method, boiled down:
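Chicken DT40 Tdp1-/- cells complemented with human TDP1, 400 cells/well, exposed to compounds plus 20 nM camptothecin for at least 48 h at 37 C; viability read as ATP content by CellTiter-Glo luminescence.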
A general note: Quantitative high-throughput screening tests each substance at several concentrations.
As to `CC1(C)CC(=O)c2cc(C(=O)NCc3ccccc3)c(=O)[nH]c2C1`, the Potency entry was “inactive”.

For `CC(=O)NC(Cc1c[nH]c2ccccc12)C(=O)NCCc1ccccc1` (stereo not drawn), the Potency result is “inactive”.

Consider `CCn1c(COc2ccccc2)nnc1SCC(=O)NCc1ccco1`, for which the Potency entry was “inactive”.

On to `O=C(O)c1ccc(OCC2CCCO2)cc1` (stereo not drawn), for which the Potency entry was “inactive”.

Regarding `COc1ccc(N=C2C=CC(=O)O2)cc1`, the Potency was 5.17 µM (active).

Take `O=c1[nH]c(CSc2ncc(-c3ccc(F)cc3)n2Cc2ccco2)nc2ccccc12`: the Potency is 18.4 µM (active).

For the molecule `Cn1c(CC2Sc3ccccc3NC2=O)nnc1SCC(=O)c1ccc(Cl)cc1` (stereo not drawn), the Potency result is “inactive”.

In the case of `CCOC(=O)c1c(C)[nH]c(C(=O)NCCN2CCOCC2)c1C`, the Potency result was “inactive”.

Turning to `Cc1nnc(SCC(=O)N2CCc3ccccc32)n1-c1ccccc1`, the Potency entry is “inactive”.

As for `CC(=O)Nc1cc(C(=O)NCc2ccc(F)cc2Cl)ccc1Sc1ccc(Cl)cc1`, the Potency was 20.6 µM (active).

Take `Nc1nnc(SCn2nnc3ccccc3c2=O)s1`: the Potency entry is “inactive”.

Take `CN1CCCN(C(=O)C2CCCCC2)CC1`: the Potency result was “inactive”.

As for `O=C(O)Cc1ccc(NCc2ccccc2Cl)cc1`, the Potency entry is “inactive”.

In the case of `O=C(C(=O)N1CCOc2ccc(CN3CCN(Cc4ccccn4)CC3)cc2C1)c1ccccc1`, the activity change, negative = growth inhibition was 6.37% [at 9.04 µM].

For the molecule `CCOC(=O)C1=C(C)c2ccccc2OC1(C)C(=O)OCC` (stereo not drawn), the Potency result was “inactive”.

`COc1cc(/C=C/CNC[C@H]2O[C@@H](n3cnc(C(N)=O)n3)[C@H](O)[C@@H]2O)ccc1O`: the Potency entry was “inactive”.

Regarding `COc1cc(C(C(=O)NC2CCCC2)N(C(=O)c2ccco2)c2ccccc2C(C)=O)cc(OC)c1OC` (stereo not drawn), the Potency entry was “inactive”.

Regarding `CSCC(=O)N1CCCC(C(=O)c2cc(F)ccc2F)C1` (stereo not drawn), the Potency entry is “inactive”.

Regarding `CC(C)(O)C1=C[N+](=O)CC=C1`, the Potency entry is “inactive”.

Turning to `Cc1cc(N2CCN(C)CC2)nc2ccc(NC(=S)N3CCOCC3)cc12`, the Potency entry is “inactive”.

Consider `O=C(COC(=O)CCCN1C(=O)c2cccc3cccc(c23)C1=O)NC1CCS(=O)(=O)C1` (stereo not drawn), for which the Potency entry is “inactive”.

As to `COc1cc(C2CC(=O)c3cnc(NC(C)=O)nc3C2)cc(OC)c1OC` (stereo not drawn), the Potency entry is “inactive”.

For `Cc1ccc(NC(=O)CN2CCCCC2)c2c1CC(C)(C)O2`, the Potency entry was “inactive”.

On to `COC(=O)c1ccc(NC(=O)CSc2nc(N)c(NC(=O)c3ccc(Br)o3)c(=O)[nH]2)cc1`, for which the Potency entry is “inactive”.

For the molecule `Cc1ccc(S(=O)(=O)N/N=C\c2cc3c(cc2[N+](=O)[O-])OCO3)cc1`, the Potency was 10.3 µM (active).

With `CCN1CCN(C(=O)c2cc3cc4ccc(OC)cc4nc3s2)CC1`, the Potency entry is “inactive”.

Turning to `c1ccc(Cc2ccc(OCCn3ccnc3)cc2)cc1`, the Potency was 20.6 µM (active).

With `CC(C)NC(=O)N1CC[C@@]2(CCCN(C(=O)c3ccco3)C2)C1`, the Potency entry is “inactive”.

Consider `COc1cc(C(C)=O)ccc1OC(=O)CN1C(=O)c2ccccc2C1=O`, for which the Potency entry is “inactive”.

`Cc1ccc2nc(COc3cccc(NC(=O)c4ccccc4Cl)c3)cc(=O)n2c1`: the Potency result is “inactive”.

For the molecule `CCOc1ccc(C(=O)NC(=S)Nc2ccc(N3CCOCC3)c(Cl)c2)cc1[N+](=O)[O-]`, the Potency was 0.146 µM (active).

For the molecule `COc1ccc(N(CC(=O)NCCSCc2cccc(Cl)c2)S(C)(=O)=O)cc1`, the Potency result is “inactive”.

As to `CCOc1ccc(CCNC(=O)c2c(C)oc3ncn(C)c(=O)c23)cc1`, the Potency result is “inactive”.

Consider `O=C(NC(c1ccc(-c2ccccc2)cc1)c1cnccn1)C1CCN(CCOc2ccc(Cl)cc2Cl)CC1` (stereo not drawn), for which the Potency is 16.4 µM (active).

Regarding `CN(NC(=O)c1ccccc1)c1nc2ccccc2nc1C(F)(F)F`, the Potency is 8.2 µM (active).

Regarding `CCOc1ccccc1NC(=O)Cn1c(=O)n(Cc2ccccc2)c(=O)c2c(C)c(C(=O)N(C)C)sc21`, the Potency entry is “inactive”.

As to `O=C(CSc1nc2ccc(Nc3nc(N4CCOCC4)nc(N4CCOCC4)n3)cc2s1)NCc1ccco1`, the Potency is 25.9 µM (active).

As for `COC(=O)Cc1cnc(NC(=O)CSc2nc(C(C)C)cc(=O)[nH]2)s1`, the Potency result is “inactive”.

Take `Cc1c(S(=O)(=O)NC(C)c2ccccc2)c(=O)n(C)c(=O)n1C` (stereo not drawn): the Potency entry is “inactive”.

As to `O=C(Nc1nc(-c2ccc(-c3ccccc3)cc2)cs1)c1cnccn1`, the Potency entry is “inactive”.

As for `COc1ccc(NC(=O)C(C)N2c3cccc4cccc(c34)S2(=O)=O)c(OC)c1` (stereo not drawn), the Potency result was “inactive”.

With `COc1ccccc1C(=O)Nc1nc2nc(-c3ccccc3)cc(=O)n2[nH]1`, the Potency result is “inactive”.

Turning to `CC(C)C[C@@H](CO)N1CCN(Cc2ccc(O)cc2)CCC1=O`, the Potency result is “inactive”.

For the molecule `O=C(COc1cccc(Cl)c1)NCc1ccccc1`, the Potency entry was “inactive”.

In the case of `C(#CCN1CCOCC1)CCCN1CCOCC1`, the Potency entry was “inactive”.

`C/C=C(\C)C(=O)O[C@H]1CC(C)=C2C(=O)C=C(C)C2[C@@H]2OC(=O)[C@@](C)(OC(=O)C=C(C)C)C21` (stereo partly drawn): the activity change, negative = growth inhibition is -19.3% [at 9.04 µM].

For the molecule `Cn1c(C(=O)N2CCC(C(N)=O)CC2)cc2c(=O)n(C)c3ccccc3c21`, the Potency entry is “inactive”.

Consider `COc1cccc(N2C(=O)CN(Cc3ccccc3)C2=S)c1`, for which the Potency entry is “inactive”.

In the case of `CCCn1c(C(O)c2cc(OC)ccc2OC)nc2ccccc21` (stereo not drawn), the Potency entry was “inactive”.

Turning to `COC(=O)c1c(NC(=O)CN2CCN(S(=O)(=O)c3ccccc3[N+](=O)[O-])CC2)sc2c1CCC(C)C2` (stereo not drawn), the Potency result was “inactive”.

In the case of `CC1CN(/C=C/C(=O)C(F)(F)F)CC(C)O1` (stereo not drawn), the Potency entry was “inactive”.

As for `CSc1ncccc1C(=O)NCc1ccccc1Cl`, the Potency result is “inactive”.

For the molecule `NS(=O)(=O)c1ccc(N=Cc2ccc(Br)s2)cc1`, the Potency result was “inactive”.

With `CCOC(=O)c1sc2nc(C)nc(Nc3ccc(OC)c(OC)c3)c2c1C`, the Potency result was “inactive”.

Take `C=C(C)Cn1c(N2CCCC2)nc2c1c(=O)[nH]c(=O)n2C`: the Potency entry is “inactive”.

Regarding `C=CCOc1ccc(/C=C/C(=O)OCC(=O)NCC2CCCO2)cc1` (stereo not drawn), the Potency result is “inactive”.

On to `COc1ccc(NC(=O)CCCc2nnc3n(CCC(C)C)c(=O)c4sccc4n23)c(OC)c1`, for which the Potency entry was “inactive”.

In the case of `CCCCN1C(=O)CCC(C(=O)O)C1c1ccc(OC)cc1` (stereo not drawn), the Potency entry was “inactive”.

Consider `COc1ccccc1CCCNC(=O)C1CCC(=O)N(CCN2CCOCC2)C1` (stereo not drawn), for which the Potency entry is “inactive”.

As for `COc1ccc(Cc2nc3ccc(C(=O)NCc4ccccc4Cl)cc3o2)cc1`, the Potency is 16.4 µM (active).

Turning to `CCCNC(=O)C1CCN(c2nc3ccc(C)cc3[nH]2)CC1`, the Potency result is “inactive”.

As to `COc1ccccc1/C=C/CN1CCC(CO)(Cc2ccccc2)CC1`, the Potency entry is “inactive”.

With `COc1ccccc1CN1CCC(CNC(=O)c2cnn(-c3cccc(Cl)c3)c2C2CCN(C(=O)OC(C)(C)C)CC2)CC1`, the Potency was 7.31 µM (active).

As for `COc1cc(/C=N\NC(=O)C2C(=O)NCC2c2ccccc2)cc(OC)c1O` (stereo not drawn), the Potency result was “inactive”.

Regarding `CC(=O)Nc1ccc(S(=O)(=O)N2CCC(C(=O)N[C@@H](Cc3ccccc3)C(=O)O)CC2)cc1`, the Potency entry is “inactive”.

As for `CCOc1ccc2[nH]c(=O)c(CN(CCCO)C(C)=O)cc2c1`, the Potency result was “inactive”.

As for `O=C1CCN(CCCc2ccccc2)CCN1CCO`, the Potency result was “inactive”.

Turning to `CCn1ccnc1CN1CCCC(C(=O)c2ccc3c4c(cccc24)CC3)C1` (stereo not drawn), the Potency is 7.31 µM (active).
